The text below walks through data of PubChem BioAssay (NCI).

Assay in all cases: NCI-60 one-dose screen, 48 h (100 = growth as untreated, 0 = no growth, -100 = all killed)
What all share (conditions): 10 µM unless noted

Assay [1] deals with NCI-H23 lung.
The subject of assay [2] is NCI-H226 lung.
In assay [3] the test system is NCI-H322M lung.
The subject of assay [4] is HOP-62 NSCLC.
Assay [5] deals with NCI-H460 lung.
The subject of assay [6] is HOP-92 NSCLC.
Assay [7] concerns 786-0 renal.
Assay [8] relates to COLO 205 colon.
Assay [9] relates to A549/ATCC NSCLC.
Assay [10] concerns NCI-H522 lung.

Each structure is given as a SMILES string. Compounds without any hit were thinned out: in the full panel of roughly 83,000, 20% have a hit.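 A percent growth of 40 corresponds to 60% growth inhibition; 0 means no net growth; -100 means all cells died. Active threshold: below 10.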 A number with no mark means an inactive call. Active and inactive are the calls of the source.

In the case of `COc1ccc(-c2ccc(-c3ccc(C(=N)N)s3)s2)cc1`, the growth was -70.3% (active) in [1]; -50.9% (active) in assay [2]; -93.4% (active) in [3]; -81.6% (active) in [4]; -64.2% (active) in [5]; -64.2% (active) in [6]. Moreover, the figures for the growth in [7] and in [8] were -64.4% (active) and -89.2% (active), respectively.

Regarding `Cc1cc(Nc2c3ccccc3nc3ccccc23)ccc1NS(C)(=O)=O`, the growth in assay [1] was 47%; in assay [2], 41.8%; in assay [3], 34.3%; in assay [4], 36.9%; in [5] it was 14.4%; in assay [6], -5.41% (active). In addition, the growth was 39.8% in assay [7] and 18.3% in assay [8].

Take `N=C(N)c1ccc(-c2ccc(-c3cccs3)s2)cc1F`: the growth is -62.8% (active) in assay [1]; -65.6% (active) in [2]; -92.4% (active) in assay [3]; -96.2% (active) in assay [4]; -57.4% (active) in assay [5]; -62% (active) in [6]. The growth in assay [7] was -86% (active); in [8], -87.1% (active).

For the compound `COc1ccc(/C=N/NC(N)=S)c(OC)n1`, the growth in assay [1] was 108%; in assay [2], 85.7%; in assay [3], 104%; in [4], 116%; in assay [5] it was 106%; in assay [6] it was 113%. The growth in assay [7] is 104%; in [8], 111%.

Regarding `COC(=O)[C@@H](Cc1c[nH]c2ccccc12)NC(=O)/C=C/c1ccccc1`, the growth is 39.4% in [1]; 60.2% in assay [2]; 33.8% in [3]; 19% in assay [4]; 9.94% (active) in assay [5]; 54.6% in assay [6]. Also, the growth in assay [7] is 28.8%; in [8] it was 97.3%.

For `O=C1OC(/C=C/c2ccccc2)=NC/1=C/c1ccccc1[N+](=O)[O-]`, the growth in [1] is 106%; in assay [2], 93.3%; in [3] it was 84.6%; in assay [4], 91.4%; in assay [5], 103%; in assay [6], 81.2%. Moreover, the growth is 97.6% in assay [7] and 98% in assay [8].

As for `ClC1=NC(Cl)C(Cl)=N/C1=N\c1ncn[nH]1` (stereo unspecified), the growth is 62.8% in [1]; 106% in assay [2]; 89.2% in assay [3]; 39.3% in assay [4]; 73.3% in assay [5]; -60% (active) in assay [6]. In addition, the growth in assay [7] was 81.2%; in assay [8], -76.4% (active).

Turning to `ClCCn1cnc2c(SCc3ccccc3Cl)ncnc21`, the growth in assay [1] was 53.1%; in assay [2], 57%; in assay [3], 40.4%; in [4] it was 64%; in assay [5], 2.49% (active); in assay [6], 62.3%. The growth was 40.1% in assay [9], 33% in assay [7] and 41.7% in assay [8].

On to `N=C(N)c1ccc(-c2ccc(-c3ccco3)o2)cc1F`, for which the growth in [1] was 56.2%; in [2], 67.4%; in assay [3], -10.4% (active); in assay [4], 32.2%; in assay [5], 0.478% (active); in [6], -20% (active). Further, the growth in assay [7] was 4.8% (active); in assay [8], -93.4% (active).

For the compound `CCS(=O)(=O)Nc1cccc(Nc2c3cccc(C)c3nc3c(C)cccc23)c1OC`, the growth in [1] was 11.1%; in assay [2] it was -6.89% (active); in assay [3], 49.1%; in [4], 8.84% (active); in [5] it was 3.23% (active); in [6] it was -11.8% (active). Also, the growth in assay [7] was -42.1% (active); in [8] it was 27.1%.

Take `CNC(=O)c1c(NC(=O)c2ccc(C(C)C)cc2)sc2c1CCC(=O)C2`: the growth in [1] was -1.47% (active); in assay [2] it was -24.5% (active); in assay [3] it was 17.6%; in [4], 12%; in [5], 7.34% (active); in assay [10], -26.3% (active). Besides, the growth in [9] was 15.9%; in [7], 13%; in [8], -70.3% (active).

In the case of `O=[N+]([O-])c1ccc(N/N=C/c2ccccc2O)nc1`, the growth in assay [1] is 33.9%; in assay [2], 83.3%; in assay [3], 39.6%; in [4], 32.7%; in assay [5], 15%; in assay [10], 9.71% (active). For the same compound, the growth in [9] was 31.4%; in [7] it was 21.8%; in assay [8] it was 14.6%.

Regarding `COc1cccc(N2CCN(c3ncnc4cc[nH]c34)CC2)c1`, the growth is 42.8% in assay [1]; 55.1% in [2]; 94% in [3]; 34.2% in [4]; 66.9% in [5]; 51.5% in assay [10]. The values for the growth in assay [9], in assay [7] and in assay [8] were 60.2%, 70.9% and 88.2%, respectively.

On to `COc1ccc(-c2conc2-n2nc(-c3ccccc3)nc2-c2ccccc2)cc1`, for which the growth in [1] is 98.3%; in assay [2], 89.7%; in assay [3], 97.6%; in assay [4], 95.9%; in [5], 120%; in assay [10], 89.7%. Moreover, the growth is 114% in assay [9], 107% in [7] and 112% in assay [8].

`CC(C)CC(=O)C(CCc1ccccn1)C(C)C` (stereo unspecified): the growth in [1] was 98.4%; in assay [2] it was 97.9%; in assay [3], 116%; in assay [4], 112%; in [5], 107%; in [10], 95.3%. Also, the growth in assay [9] is 93.9%; in assay [7] it was 105%; in [8] it was 130%.
